Assay [1] in a line: qHTS assay to identify small molecule agonists of the sonic hedgehog signaling (Shh) pathway (AID 1259368).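 Also: NIH/3T3-derived 3T3Gli1-Luc cells carrying a stable Gli1-driven firefly luciferase reporter; series mostly up to about 92 µM; nearly all actives have a fitted effect of over 15% in size.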 A digest of the protocol: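 3T3Gli1-Luc (NIH/3T3 clone, stable Gli1-Luc); 4 hr pre-incubation, then cpd in DMSO 24 hr, 37 C/5% CO2; luciferase reagent 30 min RT; luminescence.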
On the technique in general: In qHTS, concentration-response curves come from the screen itself.

Assay [2] in a line: qHTS assay to identify small molecule antagonists of the sonic hedgehog signaling (Shh) pathway (AID 1259369). Also: nearly all actives have a fitted effect of over 45% in size. Also: potency is read from the fitted curve at half-maximal effect. The method, boiled down: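 3T3Gli1-Luc, conditioned-medium-stimulated, 24hr cpd, 37C/5% CO2; Gli1-driven firefly Luc luminescence after 30min RT with luciferase reagent. Cells plated 4hr before cpd.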
Assay [3] deals with Estrogen receptor beta (Homo sapiens) (UniProt Q92731). The assay is described as follows: qHTS assay to identify small molecule agonists of the estrogen receptor beta (ER-beta) signaling pathway (AID 1259377; active = well fitted activation curve with a large enough effect in the signal ratio in the repeat runs, not every such curve was filed as active; the % refers to the signal ratio). A digest of the protocol: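 Ratiometric beta-lactamase FRET read-out came after 2 h substrate loading at room temperature. It followed 16 h compound treatment at 37C of GripTite HEK293T cells carrying a UAS-bla reporter, plated in 2% charcoal-stripped FBS medium.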
Estrogen receptor beta (Homo sapiens), sequence (Q92731 whole entry, looked up): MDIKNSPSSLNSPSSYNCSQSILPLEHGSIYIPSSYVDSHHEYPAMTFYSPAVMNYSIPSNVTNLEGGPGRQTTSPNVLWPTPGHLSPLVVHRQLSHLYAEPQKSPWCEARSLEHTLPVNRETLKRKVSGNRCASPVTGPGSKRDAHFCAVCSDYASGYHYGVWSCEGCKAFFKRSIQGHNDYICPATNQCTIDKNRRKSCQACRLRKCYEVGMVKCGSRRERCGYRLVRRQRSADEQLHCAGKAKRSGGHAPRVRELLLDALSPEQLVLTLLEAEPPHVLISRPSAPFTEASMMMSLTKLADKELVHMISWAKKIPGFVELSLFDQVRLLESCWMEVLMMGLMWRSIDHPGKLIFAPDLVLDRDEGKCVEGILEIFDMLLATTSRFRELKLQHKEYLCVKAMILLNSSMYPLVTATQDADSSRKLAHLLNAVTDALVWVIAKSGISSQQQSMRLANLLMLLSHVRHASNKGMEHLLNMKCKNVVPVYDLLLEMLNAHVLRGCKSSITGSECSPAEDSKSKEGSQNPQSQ

Assay [4] can be described thus: qHTS assay to identify small molecule agonists of the estrogen receptor beta (ER-beta) signaling pathway - cell viability counter screen (AID 1259380; active = well fitted curve in the direction sought with a large enough effect in the repeat runs; an effect the other way counts as inactive or inconclusive; also: nearly all actives have a fitted effect of over 30% in size; also: potency is read from the fitted curve at half-maximal effect). A digest of the protocol: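 HEK293T ER-beta-UAS-bla; 2% CS-FBS; 6 hr pre-plate, 16 hr cpd at 37C/5% CO2; LiveBLAzer read first, then CellTiter-Glo 30 min RT, luminescence.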
A short description of assay [5]: qHTS assay to identify small molecule antagonists of the estrogen receptor beta (ER-beta) signaling pathway - cell viability counter screen (AID 1259382; active = well fitted curve in the direction sought with a large enough effect in the repeat runs; an effect the other way counts as inactive or inconclusive; also: series mostly up to about 92 µM; nearly all actives have a fitted effect of over 55% in size). A digest of the protocol: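 Cells: ER-beta-UAS-bla HEK293T, 2,000/well, 2% CS-FBS, 6 hr settle. Cpd + E2 (1nM final), 16 hr, 37C/5% CO2. Bla FRET substrate 2 hr RT, then CellTiter-Glo 30 min RT, luminescence.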

In assay [6] the target is Estrogen receptor (Homo sapiens) (UniProt P03372). The assay is described as follows: qHTS assay to identify small molecule agonists of the estrogen receptor alpha (ER-alpha) signaling pathway in the presence of an antagonist (AID 1259383). Also: nearly all actives have a fitted effect of over 15% in size. Also: potency is read from the fitted curve at half-maximal effect. As to activation: top concentration of the series differs between compounds. A digest of the protocol: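 VM7Luc4E2, endog. ER-alpha + 4×ERE-luc; charcoal-stripped FBS, phenol red-free, 5 d; 24hr plating; +10.0nM ICI-182,780 (final); cpds 15 conc, 22hr, 37C/5% CO2; ONE-Glo luminescence.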
Estrogen receptor (Homo sapiens), sequence (P03372 whole entry, looked up): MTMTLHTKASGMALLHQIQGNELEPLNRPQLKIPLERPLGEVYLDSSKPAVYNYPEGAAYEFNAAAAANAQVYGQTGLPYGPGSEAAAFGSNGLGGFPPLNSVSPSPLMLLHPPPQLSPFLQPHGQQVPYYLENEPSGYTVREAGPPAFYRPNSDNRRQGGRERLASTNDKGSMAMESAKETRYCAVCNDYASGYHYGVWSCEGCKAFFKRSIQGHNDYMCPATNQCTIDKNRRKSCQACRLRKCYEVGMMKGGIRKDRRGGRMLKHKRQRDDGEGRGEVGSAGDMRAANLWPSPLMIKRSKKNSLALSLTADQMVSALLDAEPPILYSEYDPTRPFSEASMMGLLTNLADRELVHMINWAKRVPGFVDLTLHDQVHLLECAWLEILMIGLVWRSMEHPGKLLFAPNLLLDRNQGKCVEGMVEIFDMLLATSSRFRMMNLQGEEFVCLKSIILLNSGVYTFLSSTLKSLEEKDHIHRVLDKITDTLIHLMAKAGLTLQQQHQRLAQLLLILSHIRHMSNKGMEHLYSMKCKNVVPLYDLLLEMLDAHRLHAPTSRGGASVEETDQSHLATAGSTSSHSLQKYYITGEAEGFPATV

The nature of assay [7]: qHTS assay to identify small molecule agonists or antagonists of the thyroid stimulating hormone receptor (TSHR) signaling pathway - wild type cell line counter screen (AID 1259384). The method, boiled down: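 Wild-type Hek293 cells, 800/well, 18 h at 37C, then compound with Ro20-1724 for 30 min RT. cAMP by HTRF (cAMP-d2/anti-cAMP cryptate), 1 h RT, fluorescence read. 15 concentrations, triplicates.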

The target in assay [8] is Thyrotropin receptor (Homo sapiens) (UniProt P16473). As to the kind of experiment: qHTS assay to identify small molecule antagonists of the thyroid stimulating hormone receptor (TSHR) signaling pathway (AID 1259385). Also: nearly all actives have a fitted effect of over 20% in size. The method, boiled down:
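TSHR-HEK293 cells (800/well) plated 18 h, then compounds with Ro20-1724 and TSH at 1.5 ng/mL final, 30 min at room temperature. cAMP quantified by HTRF (cAMP-d2/anti-cAMP-cryptate, 1 h); 15 concentrations in triplicate.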

Assay [9] can be described thus: qHTS assay to identify small molecule agonists of the estrogen receptor alpha (ER-alpha) signaling pathway in the presence of an antagonist - cell viability counter screen (AID 1259386; active = well fitted curve in the direction sought with a large enough effect in the repeat runs; an effect the other way counts as inactive or inconclusive;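 also: cells exposed to compounds for 22 h at 37 °C before the viability read; nearly all actives have a fitted effect of over 30% in size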; also: potency is read from the fitted curve at half-maximal effect). A digest of the protocol:
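VM7Luc4E2, stripped-serum pre-culture 5 d; 24hr plating; +ICI-182,780 10.0nM final; cpds 15 conc, 22hr, 37C/5% CO2; CellTiter-Fluor added at 21hr, fluorescence 1hr later.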

Assay [10] addresses Progesterone receptor (Homo sapiens) (UniProt P06401). As to the kind of experiment: qHTS assay to identify small molecule agonists of the progesterone receptor (PR) signaling pathway (AID 1346784). Also: nearly all actives have a fitted effect of over 30% in size. A digest of the protocol: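 Agonist qHTS: compounds pinned onto 3,000 PR-UAS-bla HEK 293T cells per well in charcoal-stripped serum medium, 16hr at 37C, then beta-lactamase activity measured by LiveBLAzer FRET fluorescence after 2 hours at room temperature.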

Assay [11] has the same target. The assay is described as follows: qHTS assay to identify small molecule antagonists of the progesterone receptor (PR) signaling pathway (AID 1346795; active = well fitted inhibition curve with a large enough effect in the signal ratio in the repeat runs, not every such curve was filed as active; the % refers to the signal ratio; also: potency is read from the fitted curve at half-maximal effect). The method, boiled down:
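Antagonist mode with agonist R5020 at 1 nM final and 16 hr incubation at 37C. Reporter was beta-lactamase driven by UAS in HEK293T (PR-UAS-bla), 2% charcoal-stripped serum; signal from LiveBLAzer FRET substrate, 2 hr at room temperature.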

Assay [12] is described as follows: qHTS assay to identify small molecule antagonists of the TGF-beta/Smad signaling pathway - cell viability counter screen (AID 1346824; active = well fitted curve in the direction sought with a large enough effect in the repeat runs; an effect the other way counts as inactive or inconclusive; also: nearly all actives have a fitted effect of over 50% in size). The method, boiled down: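 SBE-bla HEK 293T cells, incubated overnight, then compound plus 0.25 ng/mL TGF-beta1 (stock added) for 5 hr at 37 C. Viability was read in the same wells by CellTiter-Glo luminescence after 30 min at room temperature.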

A short description of assay [13]: qHTS assay to identify small molecule agonists of the TGF-beta/Smad signaling pathway - cell viability counter screen (AID 1346829; active = well fitted curve in the direction sought with a large enough effect in the repeat runs; an effect the other way counts as inactive or inconclusive; also: top concentration of the series differs between compounds; nearly all actives have a fitted effect of over 45% in size). A digest of the protocol:
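HEK 293T SBE-bla line, 5 hr compound exposure at 37 C, multiplexed CellTiter-Glo viability read by luminescence.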

Assay [14] can be described thus: qHTS assay to identify small molecule agonists of the TGF-beta/Smad signaling pathway (AID 1346859; active = well fitted activation curve with a large enough effect in the signal ratio in the repeat runs, not every such curve was filed as active; the % refers to the signal ratio; also: series mostly up to about 77 µM). The method, boiled down:
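Fluorescence (ex 405 nm; em 460 and 530 nm) was read 2 h after LiveBLAzer FRET substrate at RT. The preceding compound treatment of overnight-plated SBE-bla HEK293T cells lasted 5 h at 37 C.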

In assay [15] the target is Thyrotropin-releasing hormone receptor (Homo sapiens) (UniProt P34981). As to the kind of experiment: qHTS assay to identify small molecule antagonists of the thyrotropin-releasing hormone receptor (TRHR) signaling pathway (AID 1346877; active = well fitted inhibition curve with a large enough effect in the repeat runs, not every such curve was filed as active; also: series mostly up to about 51 µM). A digest of the protocol:
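Intracellular calcium fluorescence, read kinetically every second over 3 min, reports TRH-evoked signalling in HEK293 cells carrying TRHR. Test compounds were added 5 min ahead of a 1 nM TRH challenge.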

In assay [16] the target is Androgen receptor (Homo sapiens) (UniProt P10275). As to the kind of experiment: qHTS assay to identify small molecule agonists of the androgen receptor (AR) signaling pathway in the presence of an antagonist (AID 1259381). Also: nearly all actives have a fitted effect of over 15% in size. A digest of the protocol: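 MDA-kb2 cells, 3,000/well, rested 5hr at 37C/0% CO2 → nilutamide 3.0uM final or buffer → compounds, 15 conc. → 16hr at 37C → ONE-Glo, 30min RT → luminescence.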
Androgen receptor (Homo sapiens), sequence (P10275 whole entry, looked up): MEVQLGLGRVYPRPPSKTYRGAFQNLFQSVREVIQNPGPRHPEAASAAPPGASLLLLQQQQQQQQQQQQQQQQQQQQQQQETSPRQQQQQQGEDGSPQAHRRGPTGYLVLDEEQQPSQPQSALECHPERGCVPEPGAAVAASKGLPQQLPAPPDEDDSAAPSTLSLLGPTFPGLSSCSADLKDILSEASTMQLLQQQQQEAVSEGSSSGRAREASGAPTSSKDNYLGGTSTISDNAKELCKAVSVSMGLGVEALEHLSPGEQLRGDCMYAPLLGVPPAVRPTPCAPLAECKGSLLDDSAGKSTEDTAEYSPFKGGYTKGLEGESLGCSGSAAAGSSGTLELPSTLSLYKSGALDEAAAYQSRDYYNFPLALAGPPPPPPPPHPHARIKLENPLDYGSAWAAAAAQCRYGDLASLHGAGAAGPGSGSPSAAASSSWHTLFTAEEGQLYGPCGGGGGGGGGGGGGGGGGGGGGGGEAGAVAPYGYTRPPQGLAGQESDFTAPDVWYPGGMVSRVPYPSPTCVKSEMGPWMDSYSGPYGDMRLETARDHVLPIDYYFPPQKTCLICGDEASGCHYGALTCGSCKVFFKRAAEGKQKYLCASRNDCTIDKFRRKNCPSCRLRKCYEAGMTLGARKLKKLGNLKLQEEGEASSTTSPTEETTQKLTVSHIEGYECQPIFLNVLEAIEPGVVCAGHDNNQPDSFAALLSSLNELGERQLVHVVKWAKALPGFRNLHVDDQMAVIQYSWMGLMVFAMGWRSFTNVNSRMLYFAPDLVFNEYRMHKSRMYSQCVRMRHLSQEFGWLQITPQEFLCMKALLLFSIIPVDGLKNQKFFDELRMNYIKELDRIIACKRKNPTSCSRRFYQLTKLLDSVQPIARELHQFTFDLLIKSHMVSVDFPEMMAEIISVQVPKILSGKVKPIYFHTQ

A short description of assay [17]: qHTS assay to identify small molecule antagonists of the progesterone receptor (PR) signaling pathway - cell viability counter screen (AID 1346798; active = well fitted curve in the direction sought with a large enough effect in the repeat runs; an effect the other way counts as inactive or inconclusive; also: series mostly up to about 92 µM; nearly all actives have a fitted effect of over 50% in size). The method, boiled down:
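Cytotoxicity read as CellTiter-Glo luminescence (30 min, room temperature) in the same wells as the beta-lactamase readout. HEK293T PR-UAS-bla cells in charcoal-stripped 2% FBS received compound and R5020, then 16 h at 37C, 5% CO2.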

Assay [18] can be described thus: qHTS assay to identify small molecule agonists of the progesterone receptor (PR) signaling pathway - cell viability counter screen (AID 1346799). Also: nearly all actives have a fitted effect of over 45% in size. The method, boiled down:
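Cytotoxicity measured by CellTiter-Glo luminescence (30 min, RT) in the same wells as the PR beta-lactamase agonist read. Those HEK293T cells had 16 h compound treatment at 37 C in 2% charcoal-stripped FBS medium.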

Assay [19] is described as follows: qHTS assay to identify small molecule agonists of the androgen receptor (AR) signaling pathway in the presence of an antagonist - cell viability counter screen (AID 1259379; active = well fitted curve in the direction sought with a large enough effect in the repeat runs; an effect the other way counts as inactive or inconclusive;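 also: MDA-kb2 human breast cancer cells carrying an MMTV luciferase reporter; series mostly up to about 92 µM; nearly all actives have a fitted effect of over 25% in size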). The method, boiled down: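 Cells: MDA-kb2 (MMTV-luc, AR and GR elements), 3,000/well, 5 hr settle. Added: nilutamide 3.0uM final, then compounds (15 conc.). Incubation: 16 hr, 37C, no CO2. Read-out: CellTiter-Fluor, 1 hr, fluorescence.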

Assay [20] has as its target Estrogen receptor beta (Homo sapiens) (UniProt Q92731). The assay is described as follows: qHTS assay to identify small molecule antagonists of the estrogen receptor beta (ER-beta) signaling pathway (AID 1259378; active = well fitted inhibition curve with a large enough effect in the signal ratio in the repeat runs, not every such curve was filed as active; the % refers to the signal ratio; also: potency is read from the fitted curve at half-maximal effect). A digest of the protocol: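 ER-beta-UAS-bla HEK293T cells in 2% charcoal-stripped FBS medium treated with compound plus 1nM final 17-beta-estradiol for 16 hr at 37C. Beta-lactamase reporter read by FRET substrate fluorescence after 2 hours at room temperature.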

Results filed as inconclusive are left out. Calls of active or inactive are those of the source. Unless noted, calls follow the shape of the full dose curve.

In PubChem BioAssay (Tox21) one finds Potency and outcome data, which are given here for six compounds.

Progesterone receptor (Homo sapiens), sequence (P06401 whole entry, looked up): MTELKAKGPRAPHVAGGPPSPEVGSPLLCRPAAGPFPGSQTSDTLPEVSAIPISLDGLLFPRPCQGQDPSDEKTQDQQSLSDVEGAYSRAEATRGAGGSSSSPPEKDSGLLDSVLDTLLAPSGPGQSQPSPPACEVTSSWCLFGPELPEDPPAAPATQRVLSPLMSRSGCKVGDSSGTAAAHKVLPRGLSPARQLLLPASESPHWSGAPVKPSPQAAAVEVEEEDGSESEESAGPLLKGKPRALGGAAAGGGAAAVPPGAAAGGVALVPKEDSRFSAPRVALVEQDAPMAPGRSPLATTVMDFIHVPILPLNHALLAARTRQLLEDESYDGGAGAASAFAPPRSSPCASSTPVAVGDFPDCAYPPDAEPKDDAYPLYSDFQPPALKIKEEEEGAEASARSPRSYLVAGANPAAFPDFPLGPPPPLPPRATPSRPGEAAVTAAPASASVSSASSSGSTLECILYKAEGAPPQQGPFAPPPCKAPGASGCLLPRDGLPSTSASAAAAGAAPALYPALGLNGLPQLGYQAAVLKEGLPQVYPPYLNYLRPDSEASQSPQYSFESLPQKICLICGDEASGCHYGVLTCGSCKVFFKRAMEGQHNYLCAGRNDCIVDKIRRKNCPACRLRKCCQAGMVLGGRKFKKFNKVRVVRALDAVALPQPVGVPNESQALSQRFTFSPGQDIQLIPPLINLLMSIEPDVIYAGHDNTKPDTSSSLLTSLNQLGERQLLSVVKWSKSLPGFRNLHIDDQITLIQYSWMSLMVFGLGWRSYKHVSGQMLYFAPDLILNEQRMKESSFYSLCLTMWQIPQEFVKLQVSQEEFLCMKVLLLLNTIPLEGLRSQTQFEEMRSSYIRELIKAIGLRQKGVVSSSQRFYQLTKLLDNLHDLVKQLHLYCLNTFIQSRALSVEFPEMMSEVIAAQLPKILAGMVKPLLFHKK
Thyrotropin-releasing hormone receptor (Homo sapiens), sequence (P34981 whole entry, looked up): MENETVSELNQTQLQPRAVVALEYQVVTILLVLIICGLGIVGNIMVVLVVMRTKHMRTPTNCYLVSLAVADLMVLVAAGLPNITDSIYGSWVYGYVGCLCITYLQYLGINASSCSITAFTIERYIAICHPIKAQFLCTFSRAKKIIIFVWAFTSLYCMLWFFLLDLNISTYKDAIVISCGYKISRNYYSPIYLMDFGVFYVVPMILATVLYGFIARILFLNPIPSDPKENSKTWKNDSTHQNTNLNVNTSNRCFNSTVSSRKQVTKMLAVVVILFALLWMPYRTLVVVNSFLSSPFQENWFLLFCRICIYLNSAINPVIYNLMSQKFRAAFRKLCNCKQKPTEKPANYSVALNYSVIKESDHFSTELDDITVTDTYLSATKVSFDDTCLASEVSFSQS
Thyrotropin receptor (Homo sapiens), sequence (P16473 whole entry, looked up): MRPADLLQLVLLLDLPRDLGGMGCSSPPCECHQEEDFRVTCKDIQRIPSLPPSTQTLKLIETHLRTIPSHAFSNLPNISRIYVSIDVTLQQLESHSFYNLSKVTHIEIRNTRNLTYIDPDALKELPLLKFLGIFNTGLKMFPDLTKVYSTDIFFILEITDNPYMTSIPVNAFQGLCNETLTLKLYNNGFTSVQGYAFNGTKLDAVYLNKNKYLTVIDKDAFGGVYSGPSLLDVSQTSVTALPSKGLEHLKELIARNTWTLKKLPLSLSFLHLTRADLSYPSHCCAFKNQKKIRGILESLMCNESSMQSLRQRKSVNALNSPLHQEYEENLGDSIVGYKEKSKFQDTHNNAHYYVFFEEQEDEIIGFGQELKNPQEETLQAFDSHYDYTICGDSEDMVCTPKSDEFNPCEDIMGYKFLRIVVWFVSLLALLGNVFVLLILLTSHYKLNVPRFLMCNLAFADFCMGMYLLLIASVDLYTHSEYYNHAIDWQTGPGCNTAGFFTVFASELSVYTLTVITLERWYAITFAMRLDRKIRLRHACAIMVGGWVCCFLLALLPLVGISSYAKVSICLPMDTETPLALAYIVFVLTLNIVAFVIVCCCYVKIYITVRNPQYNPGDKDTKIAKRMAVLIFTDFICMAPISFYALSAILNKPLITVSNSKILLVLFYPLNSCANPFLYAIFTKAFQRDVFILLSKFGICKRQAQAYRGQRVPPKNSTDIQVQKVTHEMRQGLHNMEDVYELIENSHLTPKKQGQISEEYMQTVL

For `CCCCc1c(C)nc(NCC)nc1OS(=O)(=O)N(C)C`, the Potency result in assay [1], in assay [3], in assay [4], in assay [5], in assay [6] and in assay [8] was “inactive” throughout. Moreover, the Potency result in [10], in assay [12], in [13] and in [15] was “inactive” throughout. Further, the Potency in assay [2] is 61.1 µM (active); in assay [9], 48.6 µM (active); in assay [11] it was 27.3 µM (active). Besides, the call in assay [7] and in assay [14] was inactive.

Take `CCCCC(CC)COP(=O)(Oc1ccccc1)Oc1ccccc1` (stereo not given): the Potency entry in assay [1], in assay [2], in assay [3], in [16], in assay [5] and in assay [6] was “inactive” throughout. Besides, the Potency entry in [8], in assay [9], in [10], in assay [17], in assay [18] and in [12] was “inactive” in each case. Further, the Potency result in assay [13] and in assay [15] was “inactive” each time. In addition, the result in assay [7] and in assay [14] was inactive.

With `C=CC(=O)OCC(C)O` (stereo not given), the Potency result in assay [1], in assay [2], in assay [3], in assay [19], in [4] and in assay [5] was “inactive” in each case. Further, the Potency entry in [8], in [9], in [10], in [11], in assay [17] and in assay [18] was “inactive” throughout. Further, the Potency entry in assay [12], in assay [13] and in assay [15] was “inactive” throughout. In addition, the compound was classed as inactive in assay [7] and in assay [14].

With `O=S(=O)(O)C(F)(F)C(F)(F)C(F)(F)C(F)(F)F`, the Potency result in [1], in [3], in assay [19], in [4], in assay [5] and in assay [8] was “inactive” each time. For the same compound, the Potency result in [9], in assay [10], in assay [17], in assay [12] and in assay [13] was “inactive” in each case. Further, the results for the Potency in assay [2] and in assay [6] were 57.8 µM (active) and 0.578 µM (active), respectively. The result in assay [7] and in [14] was inactive.

As to `CC[C@H]1C[C@H]2[C@@H]3CCC4=CC(=O)CC[C@@H]4[C@H]3CC[C@]2(C)[C@H]1O`, the Potency entry in [1], in assay [2], in assay [3], in assay [19], in [4] and in assay [5] was “inactive” throughout. The Potency entry in assay [6], in assay [8], in assay [9], in assay [17], in [12] and in assay [13] was “inactive” throughout. The call in assay [7] and in assay [14] was inactive.

In the case of `CCC(C)(NC(=O)c1cc(Cl)c(C)c(Cl)c1)C(=O)CCl` (stereo not given), the Potency result in assay [1], in assay [2], in assay [6], in assay [9], in assay [10] and in assay [17] was “inactive” throughout. Besides, the Potency result in [18], in [12], in assay [13] and in assay [15] was “inactive” each time. The Potency was 19.4 µM (active) in assay [20] and 61.5 µM (active) in [4]. Besides, the compound was classed as inactive in assay [7].
